From PubChem BioAssay AID1851 (National Center for Advancing Translational Sciences (NCATS), 2009) come the findings set out here.

SMILES strings stand for the structures. Values joined by “and” are separate entries in the source; they are usually repeats but may differ in a detail not shown here. Equal values may be shown once. The whole screen tested about 16,000 compounds, of which about 5,700 (36%) were called active. Roughly 24% stayed inconclusive and do not appear here. Some of the results follow. Unmarked numbers belong to inactive results. Calls come from the whole dose curve; as a rule, active = well fitted curve in the direction sought with a large enough effect; inconclusive = small, poorly fitted or top-dose-only effect, or effect the other way; inactive = no such curve, though single readings can be large or run the other way.
% is set by controls: 0 for no effect and ±100 for the full control effect.

For the assay, the target named is Cytochrome P450 1A2 (Homo sapiens) (UniProt P05177). Briefly: Cytochrome panel assay with activity outcomes. As to conditions: recombinant CYP, pro-luciferin dealkylation, luminescence, p450-cyp1a2; series mostly up to 57.1 µM; activity, negative = inhibition: at the top concentration. On the procedure: The P450 gene superfamily is involved in the metabolism and clearance of xenobiotics. This assay used various human CYP P450 isozymes to measure the dealkylation of various pro-luciferin substrates to luciferin. The luciferin is then measured by luminescence after the addition of a luciferase detection reagent. Pro-luciferin substrate concentration in the assay was equal to its KM for its CYP P450 isozyme. Inhibitors and some substrates limit the production of luciferin, and decrease measured luminescence.
Chain of Cytochrome P450 1A2 (Homo sapiens) (P05177 whole entry, looked up): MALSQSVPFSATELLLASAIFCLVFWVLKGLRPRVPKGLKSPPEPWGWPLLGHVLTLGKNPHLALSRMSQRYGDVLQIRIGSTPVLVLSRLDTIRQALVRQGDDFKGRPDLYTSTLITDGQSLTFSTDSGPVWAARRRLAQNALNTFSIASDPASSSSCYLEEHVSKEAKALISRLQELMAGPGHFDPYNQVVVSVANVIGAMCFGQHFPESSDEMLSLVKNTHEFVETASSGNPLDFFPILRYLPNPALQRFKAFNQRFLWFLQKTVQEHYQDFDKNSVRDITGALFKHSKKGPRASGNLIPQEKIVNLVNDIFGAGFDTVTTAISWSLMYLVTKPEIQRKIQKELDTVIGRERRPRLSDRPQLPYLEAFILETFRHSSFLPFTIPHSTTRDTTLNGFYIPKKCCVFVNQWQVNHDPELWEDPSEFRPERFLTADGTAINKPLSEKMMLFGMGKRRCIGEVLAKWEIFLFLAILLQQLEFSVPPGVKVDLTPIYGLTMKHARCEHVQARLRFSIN
NCGC Assay Protocol Summary:
1, Reagent, 2 uL, Isozyme and Pro-Luciferin
2, Library compounds, 23 nl, 40 uM to 0.24 nM dilution series
3, Controls, 23 nl, Isozyme specific inhibitor
4, Reagent, 2 uL, NADPH regeneration solution
5, Incubation time, 60 min, Isozyme specific temperature
6, Reagent, 4ul, Detection reagent
7, Incubation time, 20 min, Isozyme specific temperature
8, Detection, 1 sec, ViewLux luminescent read
The luciferase-based P450-GloTM Screening Systems were obtained from Promega (Madison, WI) for CYP 1A2 (V9770), CYP 2C9 (V9790), CYP2 C19 (V9880), CYP 2D6 (V9890), and CYP 3A4 Luciferin-PPXE (V9910) and were adapted for 1,536-well microplates and an automated protocol. The control compounds furafylline for 1A2 (F124), sulfaphenazole for CYP 2C9 (S0758), ketoconazole for CYP 2C19 (K1003), quinidine for 2D6 (Q3625), and ketoconazole for 3A4 (K1003) were purchased from Sigma Aldrich (St. Louis, MO). Recombinant P450 enzymes were obtained from baculovirus constructs expressed in insect cells (BD/Gentest).
Medium-binding white solid Kalypsys plates used. Mixtures kept on ice. 1A2: 10 nM 1A2, 100 uM Luc-ME, 100 mM KPO4; 2C9: 10 nM 2C9, 100 uM Luc-H, 25 mM KPO4; 2C19: 5 nM 2C19, 10 uM Luc-H EGE, 50 mM KPO4; 2D6: 5 nM 2D6, 30 uM Luc-ME EGE, 100 mM KPO4; 3A4: 10 nM, 25 uM Luc-PPXE. All amounts are reflected in their final concentration, working concentration is 2x.
NADPH regeneration solution: 1.3 mM NADP+, 3.3 mM glucose-6-phosphate, 3.3 mM MgCl2, 0.4 U/mL glucose-6-phosphate dehydrogenase for all isozymes, 200 mM KPO4 for 3A4. Mixture prepared at RT but kept on ice during automated run.
RT incubation in auxilliary plate hotel for 1A2, 2D6, and 3A4; 37C for 2C9 and 2C19.
Keywords: P450, CYP1A2, CYP2C19, CYP2C9, CYP2D6, CYP3A4, Luciferase, MLSMR, MLSCN, NIH Roadmap, qHTS, NCGC
As for `O=C(O)[C@@H](O)[C@@H](O)[C@@H]1[O][Sb][O][C@@H]1CO`, the activity, negative = inhibition is -5.14% [at 2.29 µM].
`CC1=C(C)[N+](=O)C2(O)CCCCC2(C)N1[O-]` (stereo unspecified): the “activity, negative = inhibition” value is 12.4%.
Still for that read-out and setting: under `COc1cc([C@H]2c3cc4c(cc3[C@@H](O)[C@@H]3COC(=O)[C@H]23)OCO4)cc(OC)c1OC` stands -17.3%; under `CCc1cc2c(nc1CC)CCN(CC/C(C)=N/OC)C2`, -0.582% [at 11.4 µM].
Consider `O=c1ccc2[nH]cc(C3=CCNCC3)c2[nH]1`, for which the “activity, negative = inhibition” value is -5.27%.
On the same count and under the same terms, under `O=C(O)CNC(=O)[C@@H](CS)Cc1ccccc1` stands -4.85% [at 25.6 µM].
Turning to `CS(=O)(=O)Nc1ccc(Cc2noc(-c3ccc4[nH]cc(CCN)c4c3)n2)cc1`, the AC50 is 0.0316 µM (active).
With `Nc1nc(OCc2ccccc2)c2[nH]cnc2n1`, the AC50 was 1 µM (active).
On to `CCc1ccccc1NC(=S)NC1CC2CCC(C1)N2Cc1ccco1` (stereo unspecified), for which the “activity, negative = inhibition” value is 6.19%.
Turning to `CN1[C@@H]2CC[C@H]1CC(O[C@@H](c1ccccc1)c1ccc(Cl)cc1)C2` (stereo partly specified), the “activity, negative = inhibition” value is -6.52%.
For the molecule `c1cc(CN2CC3(CCNCC3)C2)ccn1`, the “activity, negative = inhibition” value is -9.36%.
Consider `C[N+]1(C)CCc2cc3c(cc2[C@@H]1[C@@H]1OC(=O)c2c1ccc1c2OCO1)OCO3`, for which the AC50 result is “inactive”.
In the case of `CN1CCc2cccc(Cl)c2CC1`, the “activity, negative = inhibition” value is -19.4%.
In the case of `CC(N)Cc1ccccc1Sc1ccc(O)cc1` (stereo unspecified), the “activity, negative = inhibition” value is -12.6%.
`C[C@@H]1O[C@H](OC2[C@@H](O)[C@H](O)C(O)[C@H](O)[C@H]2O)[C@@H](N)C[C@@H]1N=C(N)C(=O)O` (stereo partly specified): the “activity, negative = inhibition” value is 1.22% [at 2.29 µM].
For `COCCCN1Cc2ccccc2C1=N`, the “activity, negative = inhibition” value is 5.31%.
Same read-out and setting: next, `C[N+]1([O-])[C@H]2CC[C@H]1CC(OC(=O)[C@@H](CO)c1ccccc1)C2` (stereo partly specified): 0.783% [at 2.29 µM]; `CCSc1nnc(C(N)Cc2ccccc2)o1` (stereo unspecified): -7.56%; `CCNC[C@H](O)c1cccc(O)c1`: 4.57% [at 25.6 µM].
Consider `O=[As](O)(O)c1ccc(N=Nc2ccc([As](=O)(O)O)cc2)cc1`, for which the activity, negative = inhibition was -13.9% [at 11.4 µM].
With `c1csc(CN2CCC3(CCNCC3)CC2)n1`, the “activity, negative = inhibition” value is 2.27%.
On to `Cc1cc(NC(=O)CCC(=O)N2CCC3(CC2)OCCO3)no1`, for which the “activity, negative = inhibition” value was -14.7%.
Turning to `CC(C)CCC1(CCN)C(=O)NC(=O)NC1=O`, the “activity, negative = inhibition” value is -13.1% [at 11.4 µM].
With `NC(N)=NS(=O)(=O)c1ccc(N)cc1`, the “activity, negative = inhibition” value is 1.99% [at 25.6 µM].
`N[C@@H]1C[C@H]1c1ccccc1`: the AC50 was 15.8 µM (active).
Take `C[C@H](N)[C@@H](O)c1ccccc1`: the “activity, negative = inhibition” value was 0.0945% [at 25.6 µM].
As to `COc1ccc2[nH]cc(CCN)c2c1`, the AC50 was 1.58 µM (active).
With `COC(=O)[C@H](N)CCCN=C(N)N[N+](=O)[O-]`, the “activity, negative = inhibition” value was -6.84%.
For `C=C[C@@H]1CN2CC[C@H]1C[C@H]2[C@H](O)c1ccnc2ccccc12`, the activity, negative = inhibition is -18.2% [at 11.4 µM].
Take `C[C@]12CC[C@H]3c4ccc(O)cc4CC[C@@H]3[C@H]1CC[C@@H]2OC(=O)CCc1ccccc1`: the “activity, negative = inhibition” value is -13.8% [at 2.29 µM].
`CCCCCCN=Cc1c(O)n(C)c(=O)n(C)c1=O`: the AC50 is 12.6 µM (active).
In the case of `CC(=O)[C@@H]1CC[C@@H]2[C@@H]3CCC4=CC(=O)CC[C@@]4(C)[C@H]3CC[C@]21C`, the “activity, negative = inhibition” value was -7.19% [at 25.6 µM].
On the same count and under the same terms, next, `O=[As](O)(O)c1ccc2nc3cc([As](=O)(O)O)ccc3nc2c1`: -15.1% [at 11.4 µM]; `CCCCCCCCCCCCCC(=O)O[C@H]1[C@@H](C)[C@@]2(O)[C@@H](C=C(CO)C[C@]3(O)C(=O)C(C)=C[C@@H]23)C2C(C)(C)[C@]21OC(C)=O` (stereo partly specified): -12.3%.
Still for that read-out and setting: next, `O=C(O)C(C(=O)O)P(=S)(S)c1ccccc1` (stereo unspecified): -13.3% [at 11.4 µM].
With `CN1C(=O)C(=Cc2ccc(N3CCCCC3)o2)C(=O)N(C)C1=S`, the AC50 was 1.58 µM (active).
For the molecule `O=c1[nH]c(=O)n(CCC2=CCCCC2)c(O)c1C=Nc1cccc(F)c1`, the “activity, negative = inhibition” value was -0.302%.
In the case of `C[C@H]1CC[C@@]2(NC1)O[C@@H]1C[C@H]3[C@@H]4CC[C@@H]5C[C@@H](O)CC[C@@]5(C)[C@@H]4CC[C@]3(C)[C@@H]1[C@@H]2C`, the “activity, negative = inhibition” value is -3.92% [at 25.6 µM].
For the molecule `CN1CCN(c2ccc3ccccc3n2)CC1`, the AC50 is 10 µM (active) and 3.16 µM (active).
With `CCCc1nc2ccccc2c(=O)n1-c1ccc(OC)cc1`, the AC50 was 12.6 µM (active).
As to `Cc1ccc(-c2nc3ccccc3c(=O)n2-c2ncccc2C)cc1`, the “activity, negative = inhibition” value is -12.2%.
`C=CCN1CC[C@]23c4c5ccc(O)c4O[C@@H]2/C(=N/NC(=O)c2ccccc2)CC[C@@]3(O)[C@H]1C5`: the “activity, negative = inhibition” value is -11.8%.
Regarding `CO[C@@H]1CC=C2CCN3CCC4=C(CC(=O)OC4)[C@]23C1`, the “activity, negative = inhibition” value was 4.21%.
`NCC#Cc1ccccc1`: the AC50 is 3.16 µM (active).
In the case of `CCCc1cc2c(n1CCO)C(C)C1CN(C(=O)c3ccccc3)C(C)(C(=O)OC)C21` (stereo unspecified), the “activity, negative = inhibition” value was -19.8%.
In the case of `CCOP(=O)(CN(CC)CCNP(=O)(OCC)OCC)OCC`, the “activity, negative = inhibition” value was 27.4%.

What is called AC50 is the midpoint of the concentration-response curve, whichever way the signal moves.
